# Compounds with a hit are over-represented: about 19% of the library has one in this group of screens.
# TDP1 block: blocks human tyrosyl-DNA phosphodiesterase 1; Potency, µM (doses to about 130 µM), for the others: at the highest dose activity change, negative = inhibition, most hits filed as inhibitors; AID 485290; recombinant TDP1, AlphaScreen DNA substrate cleavage; 350,000 compounds, 0.28% hits; note: nearly all actives have a fitted effect of over 40% in size
#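 E. coli-derived human Tdp1, 1 nM final. Cpd preinc 15 min RT; substrate 15 nM final, 5 min RT; AS bead mix 10 ug/ml final, 10 min RT. Signal loss = tyrosine-FITC cleavage. No-enzyme wells = max signal.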
# Gal4-VP16 FLuc: Gal4-VP16 reporter inhibition counter-screen | Drosophila S2 Gal4-VP16 UAS-luciferase, luminescence, 20 h | Potency, µM (doses to about 53.6 µM), without a hit: top-dose activity, negative = inhibition, usual class: inhibitors | 310,000 compounds, 3.5% hits;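 note: Gal4-VP16 expression switched on by copper sulfate through the metallothionein promoter; nearly all actives have a fitted effect of over 50% in size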
# DT40 TDP1 CPT: growth inhibition of DT40 Tdp1-/-;hTDP1 cells with camptothecin (screen for TDP1 inhibitors); Potency, µM (titrated, usually from 46.2 µM), for the others: at the top dose activity change, negative = growth inhibition, actives largely listed as inhibitors; 420,000 compounds, 12% hits; chicken DT40 Tdp1-/-;hTDP1 cells + 20 nM CPT, ATP luminescence, 48 h; note: nearly all actives have a fitted effect of over 55% in size
#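 Cell growth measured by CellTiter-Glo luminescence after a minimum 48 h, 37 C compound exposure with 20 nM CPT in Tdp1-knockout DT40 cells stably expressing hTDP1, seeded 400/well; qHTS titration format.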
# RORgamma inh: blocks mouse ROR gamma transcriptional activity; 310,000 compounds, 5.4% hits; Potency, µM (doses to about 53.6 µM), inactives show at the top dose activity change, negative = inhibition, hits mostly inhibitors; Drosophila S2 Gal4-RORgamma UAS-luciferase reporter, 20 h; P51450; AID 2551; note: nearly all actives have a fitted effect of over 60% in size
# Target sequence (P51450 whole entry, looked up, the tested form may be a part): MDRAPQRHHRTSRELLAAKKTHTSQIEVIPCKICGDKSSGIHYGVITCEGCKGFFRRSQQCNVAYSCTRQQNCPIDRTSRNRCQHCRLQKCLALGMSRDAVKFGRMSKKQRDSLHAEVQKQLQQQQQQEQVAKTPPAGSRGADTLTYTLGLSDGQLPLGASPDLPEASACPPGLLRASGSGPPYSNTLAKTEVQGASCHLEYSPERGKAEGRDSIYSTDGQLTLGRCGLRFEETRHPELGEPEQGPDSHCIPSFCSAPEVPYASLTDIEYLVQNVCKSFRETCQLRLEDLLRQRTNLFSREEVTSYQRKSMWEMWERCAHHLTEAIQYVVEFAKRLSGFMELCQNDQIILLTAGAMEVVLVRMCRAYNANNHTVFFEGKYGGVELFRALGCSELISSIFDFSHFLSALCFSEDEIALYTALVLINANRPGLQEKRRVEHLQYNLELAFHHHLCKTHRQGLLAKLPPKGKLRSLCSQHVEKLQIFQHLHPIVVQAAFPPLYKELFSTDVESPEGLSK
#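 In this cell-based reporter format, copper sulfate (700 uM final) drives Gal4–ROR gamma fusion expression from a metallothionein promoter in Drosophila Schneider cells; compounds preincubated 1 hr, reporter read after 20 hr at ambient temperature.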
# TDP1 cell noCPT: qHTS for Inhibitors of human tyrosyl-DNA phosphodiesterase 1 (TDP1): qHTS in cells in absence of CPT. AID 686978, 2013. 420,000 compounds, 15% hits. Potency, µM (series often up to 46.2 µM), for the others: at the top dose activity change, negative = growth inhibition, usual class: inhibitors. DT40 Tdp1-/- hTDP1 cells, no CPT, ATP luminescence, 48 h; note: nearly all actives have a fitted effect of over 55% in size
#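 Luminescent ATP content (CellTiter-Glo) served as the growth readout. Knockout chicken DT40 cells expressing human TDP1 were exposed to compounds without camptothecin for a minimum 48 hr at 37 °C.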
# The depositor's hits bear a star; u = inconclusive; x = no result given; [ ] = another dose, or the depositor's remark. Calls come from the whole dose curve; as a rule, active = well fitted curve in the direction sought with a large enough effect; inconclusive = small, poorly fitted or top-dose-only effect, or another doubt; inactive = no such curve, though single readings can be large; an effect the other way counts as inactive or inconclusive. % is set by controls: 0 for no effect and ±100 for the full control effect; potency is the fitted concentration of half-maximal effect.
SMILES,TDP1 block,Gal4-VP16 FLuc,DT40 TDP1 CPT,RORgamma inh,TDP1 cell noCPT
CCCOc1ccccc1OCC(=O)Nc1ccc(S(=O)(=O)N2CCCC2)cc1,7%,x,u,x,16µM*
C=CCn1c(-c2cc(-c3ccccc3)sc2N)n[nH]c1=S,11%,10µM*,11%,2.2µM*,u
COc1ccc(-c2ccc(CN3C(C(C)C)C(=O)N(Cc4cn(CC5CCCCC5)nn4)CCS3(=O)=O)cc2)cc1 (stereo not given),x,x,15µM*,x,16µM*
CN(C)c1ccc(/C=C2\C=Cc3ccccc32)c(Cl)c1,x,x,u,x,13µM*
COc1cccc(C(=O)Nc2nc(SCc3ccc(Cl)cc3)n[nH]2)c1,4%,11%,1%,-4%,-27%
S=C(NCc1ccncc1)Nc1ccc(Cl)c(Cl)c1,3%,1%,u,u,u
COc1ccc(NS(=O)(=O)Cc2ccccc2Cl)cn1,-2%,0%,-10%,4%,3%
O=C(Cn1c2ccccc2c(=O)c2ccccc21)Nc1ccccc1F,u,-5%,13µM*,14%,u
CN(CC(=O)NNC(=O)c1cccnc1)S(=O)(=O)c1cc(Cl)ccc1Cl,4%,-3%,8%,-6%,-6%
O=CC(O)C1OC(=O)C(O)C1O (stereo not given),x,x,1%,x,-3%
O=S(=O)(Nc1ccc(C(O)(C(F)(F)F)C(F)(F)F)cc1)c1cccc2cccnc12,x,x,16µM*,x,23µM*
Cc1sc(NC(=O)CN(CCc2ccccc2)C(=O)C2CC2)c(C(N)=O)c1C,3%,-3%,u,39%,u
Cc1cccc(-n2c(-c3ccco3)nc3c(cnn3-c3ccccc3C)c2=O)c1,5%,x,21µM*,x,u
Cc1c(Cl)cccc1NC(=S)N1CCCN(Cc2ccc(F)cc2)C1,2%,u,u,16µM*,u
CCOC(=O)c1ccc(NC2(c3ccccc3)C(=O)c3ccccc3C2=O)cc1,7%,x,-21%,x,-6%
CC1(C)CC(=O)C(N=Nc2ccc3ncsc3c2)=C(O)C1,5%,-11%,-28%,-18%,-18%
CCOc1ccc(NC(=O)c2cc(S(=O)(=O)NC3CCCCCC3)ccc2F)cc1,8%,x,u,x,u
O=C(COC(=O)c1ccccc1Cl)NCc1cccs1,x,x,-4%,x,0%
COc1ccc(NC(=O)C2(C)Cc3c(-c4ccc(C(N)=O)cc4)ccnc3O2)cc1OC (stereo not given),x,x,-1%,x,-22%
CC(C)Oc1ccc(C(CC(=O)O)n2cnnn2)cc1 (stereo not given),3%,8%,3%,-9%,3%
CC(C)(C)NC(=O)CCSc1nc(-c2ccc3c(c2)OCO3)cc(C(F)(F)F)n1,0%,x,x,x,x
COC(=O)c1ccc2nc(Nc3nc4ccc(F)cc4s3)sc2c1,7%,3.5µM*,-21%,0.14µM*,u
Cc1cccc(N2CCN(C(=O)c3cc4c(=O)n(C)c5ccccc5c4s3)CC2)c1C,2%,x,u,x,5.8µM*
O=C(c1ccc2c(Cl)c3c(nc2c1)CCCC3)N1CCN(c2ccc(F)cc2)CC1,7%,-1%,21µM*,0%,18µM*
CC(=O)/C=C(\C)N=Nc1c(O)[nH]c2ccccc12,10%,-5%,9%,-17%,-4%
SMILES,TDP1 block,Gal4-VP16 FLuc,DT40 TDP1 CPT,RORgamma inh,TDP1 cell noCPT
COc1ccc(S(=O)(=O)N2CCN(C(=O)Cc3cccs3)CC2)cc1,3%,-2%,-11%,20%,-23%
CCOc1cc(N2CCOCC2)c(OCC)cc1NC(=O)c1c(-c2ccccc2)noc1C,4%[56.1 µM],x,u,x,-54%
O=C(Nc1cccc(-c2nc3ccccc3s2)c1)c1cc(=O)c2ccccc2o1,-2%,-14%,u,24%,2.1µM*
S=C(Nc1ccccc1)Nc1nccs1,15%,-13%,5.2µM*,4%,3.7µM*
Nc1ccn([C@H]2C[C@H](O)[C@@H](CO)O2)c(=O)n1,8%,1%,12%,-28%,17%
COc1ccc(NC(=O)C2(C)Cc3c(-c4ccc5c(c4)OCO5)ccnc3O2)cn1 (stereo not given),x,x,3.3µM*,x,2.6µM*
COCCn1c(SCC(=O)N2CCC(C)CC2)nc2ccccc2c1=O,2%,1%,u,-4%,u
O=C1N(Cc2cccnc2)C[C@@H]2C[C@@H](c3ccccc3C#Cc3ccccc3)N3CCC[C@@]123,5%,-6%,29µM*,7%,16µM*
CCc1ccc(-n2nc3ccc(NC(=O)c4cc5ccccc5o4)cc3n2)cc1,x,x,u,x,4.6µM*
Cc1cc(C(=O)NC(=S)Nc2cccc(NC(=O)C(C)C)c2)ccc1[N+](=O)[O-],5%,u,-17%,10µM*,u
c1ccc(CNc2ncnc3c2oc2ccccc23)nc1,5%,15%,-12%,20%,-15%
Cc1ccc(OCC(=O)NCCCNC(=O)COc2ccc(C)cc2)cc1,1%,x,u,x,-2%
Cc1ccc(-n2c(C)cc(C(=O)CSc3n[nH]c(N)n3)c2C)cc1,7%,5%,u,u,13µM*
Cc1ccc(NC(=O)CCC(=O)NNC(=O)/C=C/C(=O)O)c(C)c1,3%,u,13%,-6%,13%
CCN(CC)c1ccc(/C=C2\C(=O)N(c3nnc(C)c(=O)[nH]3)N=C2C)cc1,4%,u,13µM*,u,18µM*
CCC1(C)CC(CCNS(=O)(=O)c2ccc(C)cc2)(c2ccc(C)cc2)CCO1 (stereo not given),1%,-5%,18µM*,-9%,29µM*
COc1cc2c(cc1OC)CN(C(=O)c1ccc(N3CCCC3)c([N+](=O)[O-])c1)CC2,x,x,21µM*,x,23µM*
CCCn1c(=O)c2c(nc3n2CCCN3CCc2ccccc2)n(C)c1=O,x,-1%,u,u,u
C=C(C)CNC(=S)NNC(=O)CCn1c2ccccc2c2ccccc21,11%,u,u,7.1µM*,u
CC1CC(c2ccccc2)n2nc(NC(=O)CCc3ccccc3)nc2N1 (stereo not given),0%,-1%,-18%,0%,-17%
CCCCC/C=C/C1=CC(=O)C[C@H](c2ccc(OC)c(OC)c2)C1,1%,x,21µM*,x,10µM*
Cc1ccc(CSc2ncnc3onc(C)c23)cc1,0%,-5%,14%,-1%,-16%
O=C(Nc1ccc2c(c1)OCCO2)c1cc2sccc2n1Cc1ccccc1,2%,-30%,18µM*,16%,u
Clc1cccc(CSc2nccn2-c2ccccc2)c1,12%,-4%,u,5µM*,u
CCOC(=O)c1csc(Nc2nc3ccc(F)cc3s2)n1,10%,u,21µM*,7.9µM*,9.2µM*

# Source: PubChem
